In ChEMBL document CHEMBL3988442, “University of Dundee, Small-Polar-MMV Screening Library” (2021):
The campaign covered roughly 48,000 compounds. About 13,000 (27%) showed an effect of 50% or more. The list shows a part of the results.

These compounds were tested on Wolbachia pipientis (assay: Anti-Wolbachia Cell-Based Screen). Conditions: 5 µM.
Type: functional
Set-up: scale not given: in the data most compounds retested in dose-response had high values

| Compound | Percent Effect |
| --- | --- |
| NC(=O)c1cnc(NCC(=O)NCc2ccccc2)c(Cl)c1 | -2.32% |
| CCc1ncc(C(=O)N2CCN(c3cnn(C)c(=O)c3)CC2)cn1 | -4.796% |
| CC(=O)N[C@@H]1CN(C2CCN(c3ccccc3F)CC2)C[C@H]1C(C)C | 33.97% |
| O=C(O)c1cccc(CC2CCN(c3cnccn3)CC2)c1 | -21.8% |
| O=C1OCCCN1Cc1nc(-c2ccncc2)no1 | 8.814% |
| O=C(c1cnco1)N1CCCC(Cc2cccc3ncccc23)C1 (centres undefined) | -11.15% |
| O=C1OCCN1CCNCC1(O)CCCN(CCC2CCCCC2)C1=O (centres undefined) | 3.585% |
| COCC(=O)Nc1ccc(-c2noc([C@@H]3CCCN3C)n2)cn1 | -1.727% |
| COc1cccc2c1N(Cc1noc(C3CC3)n1)CCC2 | -4.254% |
| CCC(=O)N1CCC(c2nc(O)c3c(n2)CN(C2CCCCC2)CC3)C1 (centres undefined) | 94.52% |
| CSCC(=O)N1CCc2nc(C)nc(NCc3ccccc3)c2CC1 | -12.22% |
| Cc1nc(NCC2CCOCC2)cc(C2CCN2S(C)(=O)=O)n1 (centres undefined) | 108.2% |
| Cn1c2c(c(=O)n1C)CN(C(=O)c1cnccn1)CCC2 | 106.7% |
| CO[C@H]1C[C@@H](O)C12CCN(Cc1nc(C(F)(F)F)no1)CC2 | 107.1% |
| COCC(=O)NCCc1ccc(Cl)s1 | -5.141% |
| CS(=O)(=O)c1cccc2c1CCCN2C(=O)Cc1cccc(F)c1 | 14.6% |
| CS(=O)(=O)N1CC[C@H](c2nc3ccc(C(F)(F)F)cc3[nH]2)C1 | 11.72% |
| COc1cc(OC)cc(C2(O)CCN(Cc3ncc(C)o3)CC2)c1 | 10.39% |
| COc1c(CNCc2cccnc2OC(C)C)c(C(C)C)nn1C | 2.472% |
| CC(CO)(NCc1noc(Cc2ccccc2)n1)C1CCCCC1 (centres undefined) | 91.55% |
| CC1(c2nccs2)CCN(C(=O)CC2CCOCC2)CC1 | 133.3% |
| O=C1OCCN1CCCN1CCCC1c1ccc(O)cc1 (centres undefined) | -23.79% |
| Cc1ccc(C2CN(C(=O)c3c(C)cc(C)[nH]c3=O)CCO2)c(C)c1 (centres undefined) | 7.803% |
| Cc1ccc(CN2CCC3(CCC3NS(=O)(=O)c3ccccc3)CC2)o1.O=C(O)C(F)(F)F (centres undefined) | -9.512% |
| Cc1ncsc1-c1nnc(C2CCN(Cc3ccc(F)cc3)CC2)o1 | -4.23% |

| Compound | Percent Effect |
| --- | --- |
| O=C(CCc1ccc(=O)[nH]n1)N1CCCC(COc2ccc(F)cc2)C1 (centres undefined) | -3.616% |
| O=C(N1CCN(CCO)CC1)C1(O)Cc2ccccc2C1 | -5.424% |
| CCOCCCNC(=O)c1nc2c(s1)CCCN2c1ccc(C)nn1.O=C(O)C(F)(F)F | -5.598% |
| O=C(NC1CCc2nccn2C1)c1ccc(NC2CC2)nc1 (centres undefined) | 9.006% |
| Cn1nc(Br)c2c(=O)n(CCc3ccccc3)cnc21 | -21.91% |
| Cc1c(C(=O)O)sc2nc(C(F)(F)F)ccc12 | -2.496% |
| Cc1cccc(COc2ccc(C(C)NS(N)(=O)=O)cc2)c1 (centres undefined) | 134.5% |
| O=C(O)c1nc(SCc2ccccc2)ncc1Br | 220.2% |
| NC[C@H]1CC[C@H](C(NC(=O)c2ccccc2)c2ccccn2)CC1 (some centres undefined) | -1.705% |
| NC(=O)c1noc(Cn2ccc3ccccc3c2=O)n1 | -17.09% |
| CCc1nnc(NC(=O)c2ccc(C3CCCN3CC(C)C)s2)s1 (centres undefined) | -1.663% |
| COCC1CCCN(CCCc2cccc(OC)c2)C1 (centres undefined) | 6.457% |
| CC(C)c1cc(NCC2(N(C)C)CCCC2)ncn1 | -5.055% |
| CC(=O)N1CCC2(CC1)CC(NS(C)(=O)=O)c1ccccc1O2 (centres undefined) | 119.8% |
| CO[C@@H]1CCN(S(=O)(=O)c2cccs2)[C@H]1Cc1ccccc1 | 7.736% |
| COc1c(CNCc2cccc(Cn3ccnc3)c2)c(C)nn1C | -8.562% |
| CN(Cc1cccnc1)[C@@H]1CN(c2ncc(F)cn2)[C@@H]2CCCO[C@H]12 | 115.7% |
| Cc1cc(-c2noc(C3CCS(=O)(=O)C3)n2)ccc1F (centres undefined) | -6.108% |
| COc1ncccc1CNc1cc(N2CCCC2CO)ncn1 (centres undefined) | 0.4879% |
| O=C(Cc1ccc(-n2cccn2)cc1)N1CCCC(n2cccn2)C1 (centres undefined) | 7.23% |
| Cc1cnn(CC2CN(Cc3nc4ccccc4o3)CCO2)c1 (centres undefined) | 139.9% |
| CS(=O)(=O)N1C[C@H](C(=O)Nc2cccnc2)C[C@H]2OCC[C@H]21.O=C(O)C(F)(F)F | -10.82% |
| CN(C)C(=O)c1cccc(NC(=O)N(CCO)Cc2ccsc2)c1 | 5.648% |
| O=C(O)C(F)(F)F.O=C(O)C(F)(F)F.O=C(O)C(F)(F)F.c1ccc(CN2Cc3[nH]nc(COc4cccnc4)c3C2)nc1 | 6.723% |
